Assay results reported in PubChem BioAssay (EPA / NIEHS).
Active and inactive are the calls of the source. Rule for the calls: active = hit-call score of the fitted dose curve at least 0.9, where 1 is the maximum; inactive = score below 0.9.

What was measured:
[1] = ATG_GLI_CIS: Attagene CIS-FACTORIAL HepG2 Assay for human Zinc Finger Protein GLI1 (AID 2282945); details: HepG2, Attagene cis-factorial reporter mRNA, GLI element; actives raise or lower the signal
How it was run: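 Transiently transfected HepG2 cells report endogenous transcription factor activity via cis-element-driven reporter units. After 24 h compound exposure, reporter mRNA was measured by RT-PCR with capillary electrophoresis; bidirectional fitting against DMSO baseline.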

[2] = ATG_ISRE_CIS: Attagene CIS-FACTORIAL HepG2 Assay for human Interferon Regulatory Factor 1 (IRF1) binding to an Interferon-Stimulated Response Element (ISRE) (AID 2282948); details: HepG2 ISRE cis-reporter (Attagene), mRNA transcription readout; actives raise or lower the signal
How it was run: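 Endogenous transcription factor activity read as reporter transcript abundance via RT-PCR and capillary electrophoresis. HepG2 cells transiently transfected, 24 h chemical exposure. Gain or loss fitted against DMSO baseline.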

[3] = ATG_M_32_CIS: Attagene CIS-FACTORIAL HepG2 Assay for M32 Transcription Factor (Internal Marker) (AID 2282949); details: HepG2 Attagene cis-factorial M32 reporter, mRNA; actives raise or lower the signal;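 note: background control marker of the multiplexed CIS panel rather than a real target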
How it was run: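 HepG2 transfectants (cis-regulated reporter transcription units) dosed 24 h. Reporter mRNA by RT-PCR plus CE, analysed as gain or loss relative to DMSO.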

[4] = ATG_M_06_CIS: Attagene CIS-FACTORIAL HepG2 Assay for M06 Transcription Factor (Internal Marker) (AID 2282950); details: HepG2 Attagene CIS-FACTORIAL M06 internal marker reporter; actives raise or lower the signal
How it was run: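 Fluorescence-labelled RT-PCR products from cis-promoter reporter units, cut with HpaI and resolved by capillary electrophoresis, give the signal. Cells are human HepG2, dosed for 24 h. Serves as background control, fitted relative to DMSO.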

[5] = biological target: Hypoxia-inducible factor 1-alpha (Homo sapiens) (UniProt Q16665); assay: ATG_HIF1a_CIS: Attagene CIS-FACTORIAL HepG2 Assay for human Hypoxia Inducible Factor 1 (HIF1A) (AID 2282951); details: HepG2 Attagene cis-factorial HIF1a reporter transcription; actives raise or lower the signal
How it was run: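 HepG2 cells transiently transfected with multiple cis-regulated reporter transcription units measure endogenous transcription factor activity. After 24 h exposure, reporter mRNA is quantified by RT-PCR with 6-FAM labelling, HpaI digestion and capillary electrophoresis. Bidirectional fitting against DMSO.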

[6] = biological target: Heat shock factor protein 1 (Homo sapiens) (UniProt Q00613); assay: ATG_HSE_CIS: Attagene CIS-FACTORIAL HepG2 Assay for human Heat Shock Transcription Factor 1 (HSE) (AID 2282953); details: HepG2 HSE cis-reporter, Attagene RNA transcription; actives raise or lower the signal
How it was run: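 After a 24 h incubation with test chemical, transfected HepG2 cells were harvested for RNA; reporter transcripts were measured by RT-PCR and capillary electrophoresis. Values reflect gain or loss of signal relative to DMSO.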

[7] = ATG_MRE_CIS: Attagene CIS-FACTORIAL HepG2 Assay for human Metal Responsive Element (MRE) (AID 2282954); details: HepG2 MRE cis-reporter transcription, Attagene multiplex; actives raise or lower the signal
How it was run: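 Measured here is mRNA induction from an MRE cis-element reporter in HepG2 after 24 h, quantified by fluorescence of labelled RT-PCR products on capillary electrophoresis; gain- and loss-of-signal fits use DMSO as baseline.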

[8] = ATG_PBREM_CIS: Attagene CIS-FACTORIAL HepG2 Assay for human Phenobarbital-responsive Enhancer Module (PBREM) (AID 2282955); details: HepG2 PBREM cis-reporter, Attagene multiplexed transcription; actives raise or lower the signal
How it was run: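 HepG2 cells transiently transfected with multiple cis-regulated reporter units measure endogenous transcription factor activity; 24 h compound exposure. Reporter mRNA quantified by RT-PCR, fluorescent labelling, HpaI digestion and capillary electrophoresis; bidirectional fit versus DMSO.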

[9] = biological target: Paired box protein Pax-6 (Homo sapiens) (UniProt P26367); assay: ATG_Pax6_CIS: Attagene CIS-FACTORIAL HepG2 Assay for human Paired Box 6 (PAX6) (AID 2282956); details: HepG2 CIS-FACTORIAL PAX6 reporter transcription, RNA readout; actives raise or lower the signal
How it was run: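 Read-out is reporter transcript level, measured by RT-PCR with fluorescent primer extension and capillary electrophoresis after 24 h dosing of transfected HepG2 cells. Activity in either direction fitted relative to DMSO control.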

[10] = ATG_PXRE_CIS: Attagene CIS-FACTORIAL HepG2 Assay for human Pregnane X Receptor Element (PXRE) (AID 2282957); details: HepG2 Attagene CIS-FACTORIAL PXRE reporter, mRNA; actives raise or lower the signal
How it was run: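 After a 24 h chemical incubation, total RNA from transfected HepG2 cells was reverse-transcribed and reporter cDNA amplified, FAM-labeled, HpaI-digested and sized by capillary electrophoresis. DMSO served as baseline for bidirectional curve fitting.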

[11] = ATG_RORE_CIS: Attagene CIS-FACTORIAL HepG2 Assay for human RAR-related Orphan Receptor Element (RORE) (AID 2282959); details: HepG2 Attagene cis-factorial RORE reporter, mRNA; actives raise or lower the signal
How it was run: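 HepG2 cells carrying transiently transfected cis-regulated reporter units; RORE-driven reporter mRNA quantified 24 h post-dosing by RT-PCR, 6-FAM primer extension, HpaI digestion and capillary electrophoresis. Bidirectional fit versus DMSO.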

[12] = ATG_Sox_CIS: Attagene CIS-FACTORIAL HepG2 Assay for human SRY-box transcription factor (SOX) (AID 2282960); details: HepG2 Attagene cis-factorial SOX reporter, mRNA; actives raise or lower the signal
How it was run: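 HepG2 cells transiently transfected with multiple cis-regulated reporter units, then dosed for 24 h. Reporter mRNA quantified by RT-PCR, fluorescent labelling, HpaI digestion and capillary electrophoresis; bidirectional fit versus DMSO.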

[13] = biological target: Transcription factor Sp1 (Homo sapiens) (UniProt P08047); assay: ATG_Sp1_CIS: Attagene CIS-FACTORIAL HepG2 Assay for human Specificity Protein 1 (Sp1) (AID 2282961); details: HepG2 Sp1 cis-reporter transcription, actives raise or lower the signal
How it was run: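 HepG2 cells transiently transfected with multiplexed cis-regulated reporter constructs, chemical exposure 24 h. Reporter mRNA quantified by RT-PCR with capillary electrophoresis; bidirectional fit relative to DMSO.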

[14] = ATG_SREBP_CIS: Attagene CIS-FACTORIAL HepG2 Assay for human Sterol Regulatory Element Binding (SREBP) (AID 2282962); details: HepG2 Attagene cis-factorial SREBP reporter, mRNA; actives raise or lower the signal
How it was run: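 Endogenous SREBP activity read as cis-element-driven reporter transcript in transiently transfected HepG2, 24 h post-dosing; quantified via RT-PCR plus capillary electrophoresis of fluorescent fragments. Gain or loss of signal fitted relative to DMSO baseline.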

[15] = biological target: Hepatocyte nuclear factor 6 (Homo sapiens) (UniProt Q9UBC0); assay: ATG_HNF6_CIS: Attagene CIS-FACTORIAL HepG2 Assay for human Hepatocyte Nuclear Factor 6 (HNF6) (AID 2282952); details: HepG2 Attagene cis-factorial HNF6 reporter transcription; actives raise or lower the signal
How it was run: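 First, HepG2 cells were transfected with the multiplexed cis reporter library and dosed with chemical for 24 h. Next, RNA was reverse-transcribed, PCR-amplified and fluorescently labelled. Finally, HpaI-digested fragments were read by capillary electrophoresis.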

[16] = biological target: Signal transducer and activator of transcription 3 (Homo sapiens) (UniProt P40763); assay: ATG_STAT3_CIS: Attagene CIS-FACTORIAL HepG2 Assay for human Signal Transducer and Activator of Transcription 3 (STAT3) (AID 2282963); details: HepG2, Attagene cis-factorial STAT3 reporter transcription; actives raise or lower the signal
How it was run: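 Fluorescence intensity of 6-FAM-labelled reporter fragments, separated by capillary electrophoresis after RT-PCR, gave the signal. Cells were HepG2 transfected with cis-element reporter units and treated 24 h; fitting was bidirectional relative to DMSO.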

[17] = ATG_TA_CIS: Attagene CIS-FACTORIAL HepG2 Assay for human TA Basal Promoter (AID 2282964); details: HepG2 Attagene CIS-factorial TA basal promoter reporter; actives raise or lower the signal
How it was run: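 Multiplexed mRNA reporter assay, HepG2, 24 h. Reporter cDNA amplified, 6-FAM primer-extended, HpaI-cut, CE-sized; DMSO = negative control and baseline.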

[18] = ATG_PPRE_CIS: Attagene CIS-FACTORIAL HepG2 Assay for human Peroxisome Proliferator-activated Response Element (PPRE) (AID 2282958); details: HepG2 PPRE cis-element reporter, Attagene transcription factor profiling; actives raise or lower the signal
How it was run: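 HepG2 cells are transiently transfected with multiplexed cis-promoter reporter units to report endogenous PPAR activity. After 24 h dosing, reporter mRNA is read by RT-PCR and capillary electrophoresis. Fitting is bidirectional against DMSO.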

Measured: AC50

Sequence of Hypoxia-inducible factor 1-alpha (Homo sapiens) (Q16665 whole entry, looked up): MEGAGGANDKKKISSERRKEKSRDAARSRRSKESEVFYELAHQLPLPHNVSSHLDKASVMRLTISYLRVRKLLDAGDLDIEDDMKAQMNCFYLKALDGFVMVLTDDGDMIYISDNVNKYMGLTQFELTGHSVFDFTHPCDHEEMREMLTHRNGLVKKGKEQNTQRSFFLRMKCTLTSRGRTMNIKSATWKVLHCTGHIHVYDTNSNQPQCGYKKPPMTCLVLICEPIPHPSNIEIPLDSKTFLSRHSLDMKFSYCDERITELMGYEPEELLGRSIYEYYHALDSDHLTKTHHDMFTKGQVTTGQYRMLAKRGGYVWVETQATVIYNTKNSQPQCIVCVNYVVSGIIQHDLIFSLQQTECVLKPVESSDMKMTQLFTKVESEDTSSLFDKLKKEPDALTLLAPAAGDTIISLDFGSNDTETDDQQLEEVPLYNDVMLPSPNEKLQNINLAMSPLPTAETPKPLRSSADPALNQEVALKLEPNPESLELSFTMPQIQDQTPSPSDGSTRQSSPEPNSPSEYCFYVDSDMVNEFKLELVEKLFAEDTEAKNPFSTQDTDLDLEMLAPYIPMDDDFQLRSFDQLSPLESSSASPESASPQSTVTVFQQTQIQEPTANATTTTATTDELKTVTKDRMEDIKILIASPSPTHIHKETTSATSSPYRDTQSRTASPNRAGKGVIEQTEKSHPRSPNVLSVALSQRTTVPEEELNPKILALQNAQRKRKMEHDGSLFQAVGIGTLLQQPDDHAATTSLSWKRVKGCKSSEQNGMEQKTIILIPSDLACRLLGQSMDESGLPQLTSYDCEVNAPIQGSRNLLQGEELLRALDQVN
Sequence of Signal transducer and activator of transcription 3 (Homo sapiens) (P40763 whole entry, looked up, the tested form may be a part): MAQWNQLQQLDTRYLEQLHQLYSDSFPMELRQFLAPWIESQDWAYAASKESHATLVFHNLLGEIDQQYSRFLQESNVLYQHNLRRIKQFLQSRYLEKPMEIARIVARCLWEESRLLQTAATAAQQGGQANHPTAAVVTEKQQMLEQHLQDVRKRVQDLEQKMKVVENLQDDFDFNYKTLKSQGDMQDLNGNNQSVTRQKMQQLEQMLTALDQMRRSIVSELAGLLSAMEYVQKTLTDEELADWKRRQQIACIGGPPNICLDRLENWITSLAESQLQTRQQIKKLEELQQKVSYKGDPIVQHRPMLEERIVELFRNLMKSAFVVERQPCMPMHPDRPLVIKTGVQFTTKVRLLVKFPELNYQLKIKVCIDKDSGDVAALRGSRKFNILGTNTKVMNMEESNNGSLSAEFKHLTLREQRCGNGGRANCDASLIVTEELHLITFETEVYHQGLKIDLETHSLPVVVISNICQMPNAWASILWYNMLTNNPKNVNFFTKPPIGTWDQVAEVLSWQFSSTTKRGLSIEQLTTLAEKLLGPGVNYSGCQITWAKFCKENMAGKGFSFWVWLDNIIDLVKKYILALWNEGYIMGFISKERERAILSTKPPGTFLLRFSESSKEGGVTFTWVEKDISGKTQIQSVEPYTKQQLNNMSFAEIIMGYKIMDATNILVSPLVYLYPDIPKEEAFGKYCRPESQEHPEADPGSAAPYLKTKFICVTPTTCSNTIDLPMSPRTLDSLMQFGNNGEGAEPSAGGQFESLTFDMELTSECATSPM
Sequence of Heat shock factor protein 1 (Homo sapiens) (Q00613 whole entry, looked up): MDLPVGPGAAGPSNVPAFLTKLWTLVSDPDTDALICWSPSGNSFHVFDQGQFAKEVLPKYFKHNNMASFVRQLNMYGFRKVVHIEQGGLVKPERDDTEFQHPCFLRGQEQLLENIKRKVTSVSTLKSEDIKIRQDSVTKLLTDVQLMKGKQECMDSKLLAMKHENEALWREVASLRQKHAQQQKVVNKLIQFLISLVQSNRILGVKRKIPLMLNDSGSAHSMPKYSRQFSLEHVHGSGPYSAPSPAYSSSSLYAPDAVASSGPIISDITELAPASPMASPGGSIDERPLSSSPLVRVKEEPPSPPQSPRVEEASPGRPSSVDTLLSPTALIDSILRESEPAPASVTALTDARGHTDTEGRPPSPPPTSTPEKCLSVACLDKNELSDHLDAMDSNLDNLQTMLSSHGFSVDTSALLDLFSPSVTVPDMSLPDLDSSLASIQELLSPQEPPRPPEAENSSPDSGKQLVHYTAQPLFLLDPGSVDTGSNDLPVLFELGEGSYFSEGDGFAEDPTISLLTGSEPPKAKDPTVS
Sequence of Paired box protein Pax-6 (Homo sapiens) (P26367 whole entry, looked up): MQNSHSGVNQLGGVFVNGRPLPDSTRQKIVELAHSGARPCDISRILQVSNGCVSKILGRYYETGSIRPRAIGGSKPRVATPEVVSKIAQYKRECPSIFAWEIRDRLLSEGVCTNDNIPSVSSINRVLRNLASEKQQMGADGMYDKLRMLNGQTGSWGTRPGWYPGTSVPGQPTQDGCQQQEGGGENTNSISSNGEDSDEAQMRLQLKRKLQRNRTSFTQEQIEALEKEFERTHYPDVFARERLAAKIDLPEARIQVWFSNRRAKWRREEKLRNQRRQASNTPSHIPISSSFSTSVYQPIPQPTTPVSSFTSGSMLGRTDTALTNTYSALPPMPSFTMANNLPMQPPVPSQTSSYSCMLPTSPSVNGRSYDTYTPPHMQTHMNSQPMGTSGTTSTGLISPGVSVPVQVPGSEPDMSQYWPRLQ
Sequence of Hepatocyte nuclear factor 6 (Homo sapiens) (Q9UBC0 whole entry, looked up, the tested form may be a part): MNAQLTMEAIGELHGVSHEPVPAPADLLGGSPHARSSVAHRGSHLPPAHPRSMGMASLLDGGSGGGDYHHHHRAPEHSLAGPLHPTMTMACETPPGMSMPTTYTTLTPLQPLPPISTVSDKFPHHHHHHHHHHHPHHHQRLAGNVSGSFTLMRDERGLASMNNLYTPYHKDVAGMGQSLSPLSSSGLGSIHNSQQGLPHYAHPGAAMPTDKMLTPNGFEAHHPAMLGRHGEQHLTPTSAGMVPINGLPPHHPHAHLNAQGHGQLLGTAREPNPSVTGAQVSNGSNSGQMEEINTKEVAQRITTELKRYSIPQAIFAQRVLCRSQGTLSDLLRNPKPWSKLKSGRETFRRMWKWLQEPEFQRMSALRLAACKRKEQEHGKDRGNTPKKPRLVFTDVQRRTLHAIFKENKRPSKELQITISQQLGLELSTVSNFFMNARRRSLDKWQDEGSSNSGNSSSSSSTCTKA
Sequence of Transcription factor Sp1 (Homo sapiens) (P08047 whole entry, looked up): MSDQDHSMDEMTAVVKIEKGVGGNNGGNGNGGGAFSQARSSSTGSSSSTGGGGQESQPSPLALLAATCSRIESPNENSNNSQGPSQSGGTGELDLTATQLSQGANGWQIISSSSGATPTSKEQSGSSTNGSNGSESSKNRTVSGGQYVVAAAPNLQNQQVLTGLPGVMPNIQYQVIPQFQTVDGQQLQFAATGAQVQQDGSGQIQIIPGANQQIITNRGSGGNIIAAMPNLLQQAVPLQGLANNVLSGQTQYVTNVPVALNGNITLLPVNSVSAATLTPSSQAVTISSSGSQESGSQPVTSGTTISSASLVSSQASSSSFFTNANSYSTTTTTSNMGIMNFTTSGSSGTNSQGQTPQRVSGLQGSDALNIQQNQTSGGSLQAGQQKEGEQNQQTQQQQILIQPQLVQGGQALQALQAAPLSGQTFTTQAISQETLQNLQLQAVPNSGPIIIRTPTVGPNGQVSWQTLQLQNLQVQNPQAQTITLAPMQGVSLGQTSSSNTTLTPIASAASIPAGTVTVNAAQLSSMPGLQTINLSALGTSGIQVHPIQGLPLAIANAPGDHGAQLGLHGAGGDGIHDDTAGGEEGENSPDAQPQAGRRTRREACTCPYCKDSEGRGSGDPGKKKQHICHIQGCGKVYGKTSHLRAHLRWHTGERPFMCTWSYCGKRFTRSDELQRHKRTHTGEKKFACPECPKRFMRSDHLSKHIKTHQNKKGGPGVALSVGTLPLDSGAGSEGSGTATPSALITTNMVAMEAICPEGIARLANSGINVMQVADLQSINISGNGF

CC(C)c1cccc(C(C)C)c1N
inactive: [1] | [2] | [3] | [4] | [5] | [6] | [7] | [8] | [9] | [11] | [12] | [13] | [14]
active: [10] 29.5 µM

C=C1C[C@H]2[C@@H]3C=C(C)C4=CC(=O)CC[C@]4(C)[C@H]3CC[C@]2(C)[C@@]1(OC(C)=O)C(C)=O
inactive: [1] | [2] | [3] | [4] | [5] | [15] | [11] | [12] | [13] | [16]
active: [6] 96.4 µM | [7] 74.1 µM | [9] 63 µM | [10] 3.44 µM | [14] 63 µM | [17] 50.8 µM

CC1=CCC2CC1C2(C)C (stereo unspecified)
inactive: [1] | [2] | [3] | [4] | [5] | [15] | [7] | [9] | [11] | [12] | [13] | [14] | [16] | [17]
active: [10] 37.2 µM

CC(CC=O)CC(C)(C)C (stereo unspecified)
active: [10] 8.08 µM
inactive: [1] | [2] | [3] | [4] | [5] | [15] | [7] | [8] | [9] | [18] | [11] | [12] | [13] | [14] | [16] | [17]

CCCC/C=C/C=C\C=O
inactive: [3] | [4] | [5] | [15] | [8] | [18] | [11] | [13] | [14] | [17]
active: [1] 128 µM | [6] 157 µM | [7] 100 µM | [9] 100 µM | [12] 162 µM

CC(C)OC(=O)c1ccccc1
inactive: [1] | [2] | [3] | [4] | [5] | [15] | [7] | [8] | [9] | [10] | [11] | [12] | [13] | [14] | [16] | [17]

Cc1c(C(=O)c2c[nH]n(C)c2=O)ccc(S(C)(=O)=O)c1C1=NOCC1
inactive: [1] | [3] | [4] | [5] | [15] | [6] | [8] | [9] | [11] | [13] | [14] | [16] | [17]

C=CC(C)(CCC=C(C)C)OC(=O)C=Cc1ccccc1 (stereo unspecified)
inactive: [1] | [3] | [4] | [5] | [15] | [6] | [7] | [8] | [9] | [18] | [11] | [12] | [13] | [14] | [16] | [17]
active: [10] 1.82 µM

Cc1ccccc1CCO
active: [10] 26.6 µM
inactive: [1] | [2] | [3] | [4] | [5] | [15] | [6] | [7] | [9] | [18] | [11] | [12] | [13] | [14] | [16] | [17]

CC(C)c1ccc2ncccc2c1
inactive: [1] | [2] | [3] | [4] | [5] | [15] | [8] | [11] | [13] | [14] | [16] | [17]
active: [10] 27.9 µM

CCCCCOC(=O)CCCCC
inactive: [1] | [2] | [3] | [4] | [5] | [15] | [7] | [8] | [9] | [10] | [18] | [11] | [12] | [13] | [14] | [16] | [17]

CC(C)COC(=O)CC(C(=O)OCC(C)C)S(=O)(=O)O (stereo unspecified)
inactive: [1] | [2] | [3] | [4] | [5] | [15] | [6] | [7] | [8] | [9] | [18] | [11] | [12] | [13] | [14] | [16] | [17]
active: [10] 29.5 µM

Nc1cccc(N)n1
inactive: [1] | [2] | [3] | [4] | [5] | [15] | [6] | [7] | [8] | [9] | [10] | [18] | [11] | [12] | [13] | [14] | [16] | [17]
